{"source": "PubChem BioAssay AID1845224", "about": "(National Center for Advancing Translational Sciences (NCATS), 2023)", "note": "Records with an inconclusive call do not appear. Where a call stands in place of a potency, no number is given. Active and inactive are the calls of the source. Calls follow the shape of the dose curve; as a rule, active = well fitted curve in the direction sought with a large enough effect; inconclusive = small, poorly fitted or top-dose-only effect, or another doubt; inactive = no such curve, though single readings can be large or run the other way. Potency is read from the fitted curve at half-maximal effect.", "data": [{"test_system": "NanoLuc luciferase (engineered Oplophorus gracilirostris luciferase)", "assay": "Confirmatory Nanoluciferase (NLuc) qHTS assay for identification of artifact compounds.", "details": "secreted NLuc in S16 cell medium, luminescence, 5 min; series mostly up to 39 µM", "procedure,_shortened": "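Conditioned medium from NLuc-expressing S16 cells (diluted 1:55) as enzyme source; compounds 15 min at room temperature, then Nano-Glo substrate for 5 min. Luminescence normalized to no-enzyme and DMSO controls, fitted to 4-parameter Hill equation.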", "values": [{"smiles": "O=C(COc1ccc(Cl)cc1)Nc1ccc2nc(SCC(=O)N3CCCC3)sc2c1", "Potency": "inactive"}, {"smiles": "O=S1(=O)N=C(Oc2ccc(-c3ccccc3)cc2)c2ccccc21", "Potency": "inactive"}, {"smiles": "COc1ccc(CC(=O)Nc2nc3c(s2)CCCC3)cc1", "Potency": "inactive"}, {"smiles": "CCCn1c(C)nc2c(N3CCCN(Cc4ccccc4)CC3)nc(C)nc21", "Potency": "inactive"}, {"smiles": "Cc1ccc(NC(=O)c2ncn(-c3ccccc3)n2)c(Cl)c1", "Potency": "inactive"}, {"smiles": "O=C(Nc1ccc(Cl)c(Cl)c1)Nc1ncc(-c2ccncc2)s1", "Potency": "inactive"}, {"smiles": "CCOc1ccccc1NC(=O)N1CCCn2nc(C)cc21", "Potency": "inactive"}, {"smiles": "COC(=O)C1=C[C@@H](C(=O)OC)C2C3=C(C(=O)[C@]2(C)NC(=O)c2ccccc2)[C@H](C)n2c(=O)n(C)c(=O)n2[C@@H]3C1", "note": "(stereo partly specified)", "Potency": "inactive"}, {"smiles": "O=C(O)c1sc2c(c1-c1nc3ccccc3s1)CCNC2", "Potency": "inactive"}, {"smiles": "CCOC(=O)c1c(C)[nH]c(C)c1S(=O)(=O)N1CCC(C(=O)N2CCN(c3ccccc3)CC2)CC1", "Potency": "inactive"}, {"smiles": "COc1ccccc1N1CCN(S(=O)(=O)c2c(C)nc3sc(C)c(C)n3c2=O)CC1", "Potency": "inactive"}, {"smiles": "COc1ccc(-c2cc(C(=O)Nc3cc(C(F)(F)F)ccc3Cl)no2)cc1", "Potency": "inactive"}, {"smiles": "Cc1ccc(C)c(N2CCN(C(=O)c3ccc(Nc4nc5ccccc5n5nnnc45)cc3)CC2)c1", "Potency": "inactive"}, {"smiles": "CCOC(=O)c1cccc(NC(=O)c2ccc3snnc3c2)c1", "Potency": "inactive"}, {"smiles": "COc1ccc(OCc2nnc(-c3ccccc3)o2)cc1", "Potency": "inactive"}, {"smiles": "Cn1cc(S(=O)(=O)N2CCCC2)cc1C(=O)Nc1ccc(C(F)(F)F)cc1", "Potency": "inactive"}, {"smiles": "Cc1ccc(CNc2ncnc3onc(-c4ccc(F)cc4)c23)cc1", "Potency": "inactive"}, {"smiles": "COc1ccccc1/C=C/c1nc(C#N)c(NCCc2ccccc2)o1", "Potency": "inactive"}, {"smiles": "COc1ccc(C(=O)Nc2ccc(-c3nc4ncccc4o3)cc2)cc1", "Potency": "inactive"}, {"smiles": "CCOc1ccc(OCC)c(NS(=O)(=O)c2c(C)[nH]c(=O)[nH]c2=O)c1", "Potency": "inactive"}, {"smiles": "N#C/C(=C\\c1ccc(-c2cc(Cl)ccc2Cl)o1)C(=O)Nc1ccccc1C(=O)O", "Potency": "12.2 µM (active)"}, {"smiles": "CCOC(=O)c1ccc(N2C(=O)c3[nH]nc(-c4ccc(C)cc4)c3C2c2ccc(O)cc2)cc1", "note": "(stereo unspecified)", "Potency": "inactive"}, {"smiles": "Nc1cccc(-c2ccc(NC(=O)c3cccs3)cn2)c1", "Potency": "inactive"}, {"smiles": "Cc1ccc(S(=O)(=O)c2nnn3c2nc(NCc2ccc(F)cc2)c2sccc23)cc1C", "Potency": "inactive"}, {"smiles": "O=c1oc2ccc(F)cc2cc1-c1nc(-c2cccs2)no1", "Potency": "inactive"}, {"smiles": "CCOC(=O)C1CCN(C(=O)Cn2c(=O)oc3cc(S(=O)(=O)N4CCC(C)CC4)ccc32)CC1", "Potency": "inactive"}, {"smiles": "CCOc1ccc(-c2cc(NC(=O)Nc3ccccc3Cl)c(C(=O)OC)s2)cc1", "Potency": "inactive"}, {"smiles": "Cc1c(Cl)cccc1NC(=O)N1CCOc2ccccc21", "Potency": "inactive"}, {"smiles": "Cc1ccc2nc(-c3cccnc3)c(Nc3ccccc3C)n2c1", "Potency": "inactive"}, {"smiles": "N#Cc1cccc(-c2ccc(NC(=O)c3cccs3)cn2)c1", "Potency": "inactive"}, {"smiles": "Cc1ccc(-c2nnc(Nc3cccc(Br)c3)c3ccccc23)cc1S(=O)(=O)N1CCCCC1", "Potency": "inactive"}]}]}
